ERp5 block = blocks human ERp5 reductase activity on insulin; Q15084; ERp5 insulin aggregation, absorbance 650 nm, 90 min; inhibition, % at 9.99 µM; 350,000 tested, 0.05% active;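 active = mean replicate inhibition above about 25%, with every replicate also reaching it, limit read from the data, passing the limit was not always enough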
DENV2 CPE rescue = protects cells from dengue virus 2 cytopathic effect; 350,000 tested, 1.7% active; CPE inhibition, % at 9.99 µM; DENV2-infected cells, cytopathic effect rescue, plate reader; in the data active = CPE inhibition above about 20%, passing the limit was not always enough; tested in BHK-21 cells;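 note: 0% = median of neutral control wells and 100% = median of positive control wells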
PDI turbidity = blocks human protein disulfide isomerase activity; P07237; PDI insulin aggregation turbidity, A650, 90 min; inhibition, % at 10 µM; 350,000 tested, 0.052% active;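 active = mean inhibition across replicates of 30% or more, whatever share of single replicates reach that level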
ERAP1 inh = blocks human ERAP1 aminopeptidase activity | Q9NZ08 | recombinant ERAP1, Leu-AMC fluorescence, 60 min | inhibition, % at 10.7 µM | 340,000 tested, 0.15% active | AID 652197;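 active = mean replicate inhibition of at least 30%, or all replicates individually reaching that 30% level; inactive = mean below 30% and not every replicate reaching it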;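 note: 0% = neutral control wells and 100% = L-leucinethiol positive control wells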
MLL AF4-AF9 inh = inhibitors of human MLL-AF4/AF9 interaction | AlphaScreen, biotin-AF4 peptide binding to FLAG-AF9 | 350,000 tested, 0.47% active | inhibition, % at 10 µM;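 active = every replicate reaching a set inhibition limit, whatever the replicate mean, cut at about 25% in these data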;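 note: 0% = plate neutral control median and 100% = total signal loss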
Starred values were filed as active, the others as inactive; ! = not confirmed by another sample. Most compounds without a hit are left out; they make up all but 1.8% or so of the library.

Screening COc1cc(/C=N/NC(=O)c2cc(-c3ccco3)nc3ccccc23)cc(OC)c1O returned ERp5 block 1, DENV2 CPE rescue 31*, PDI turbidity 10 and MLL AF4-AF9 inh -1.
Screening C[C@H](CO)N1C[C@H](C)[C@H](CN(C)C(=O)c2ccccc2)OCCCC[C@H](C)Oc2ccc(NC(=O)CCCCCC(=O)Nc3ccccc3N)cc2C1=O returned ERp5 block 4, DENV2 CPE rescue 13, ERAP1 inh 0 and MLL AF4-AF9 inh 3.
CCCC#Cc1ccc([C@H]2[C@H](CO)N3CCCCN(CC4CCOCC4)C[C@@H]23)cc1 was read as ERp5 block -4, DENV2 CPE rescue 56*, ERAP1 inh 2 and MLL AF4-AF9 inh 6.
Screening C[C@@H]1CN([C@H](C)CO)C(=O)c2cc(NC(=O)Nc3ccc(F)cc3)ccc2O[C@@H](C)CCCCO[C@H]1CN(C)S(=O)(=O)c1ccc(Cl)cc1 returned ERp5 block -4, DENV2 CPE rescue -9, ERAP1 inh 0 and MLL AF4-AF9 inh -1.
C[C@@H]1CN([C@@H](C)CO)C(=O)c2cc(NC(=O)c3ccncc3)ccc2O[C@@H](C)CCCCO[C@H]1CN(C)C(=O)c1ccccc1 was read as ERp5 block 0, DENV2 CPE rescue 2, ERAP1 inh 0 and MLL AF4-AF9 inh -3.
`O=S(=O)(N[C@H]1CC[C@H](CCNS(=O)(=O)c2ccccc2Cl)O[C@@H]1CO)c1ccccc1` gave ERp5 block 2, DENV2 CPE rescue -2, ERAP1 inh -1 and MLL AF4-AF9 inh 0.
For COCCNC(=O)C[C@H]1CC[C@@H]2[C@H](COC[C@@H](O)CN2Cc2ccc(Cl)c(Cl)c2)O1 the results were DENV2 CPE rescue 1.
CO[C@H]1CN(C)C(=O)c2cc(NC(=O)c3cnccn3)ccc2OC[C@@H](C)NC[C@@H]1C was read as ERp5 block -11, DENV2 CPE rescue 6, ERAP1 inh 0 and MLL AF4-AF9 inh -2.
For Cc1ccc(S(=O)(=O)N(C)C[C@@H]2OCCCC[C@H](C)Oc3ccc(NC(=O)Nc4ccc(C(F)(F)F)cc4)cc3C(=O)N([C@H](C)CO)C[C@@H]2C)cc1 the results were ERp5 block 3, DENV2 CPE rescue 23*, ERAP1 inh 2 and MLL AF4-AF9 inh -6.
For CC(C)NC(=O)Nc1ccc2c(c1)C(=O)N([C@@H](C)CO)C[C@H](C)[C@@H](CN(C)C(=O)Nc1ccc3c(c1)OCO3)O2 the results were ERp5 block -12, DENV2 CPE rescue 21*, ERAP1 inh 1 and MLL AF4-AF9 inh -3.
COc1ccc2c3c(n(C)c2c1)[C@H](CO)N(C(=O)c1cccc(F)c1)CC31CN(C(=O)c2cccc(F)c2)C1 was read as ERp5 block 4, DENV2 CPE rescue 46*, ERAP1 inh 3 and MLL AF4-AF9 inh 1.
Screening COc1ccc(NC(=O)N2CCCCN3[C@H](C2)[C@H](c2ccc(-c4ccccc4F)cc2)[C@@H]3CO)cc1 returned ERp5 block -3, DENV2 CPE rescue 30*, ERAP1 inh 1 and MLL AF4-AF9 inh -12.
COc1ccc(N2CCN(C(=O)C3CCN(S(=O)(=O)c4c(C)noc4/C=C/N(C)C)CC3)CC2)cc1 was read as ERp5 block -1, DENV2 CPE rescue 5, PDI turbidity -5, ERAP1 inh -1 and MLL AF4-AF9 inh 4.
Screening COC(=O)N1C(=O)[C@@](c2ccc(OC)cc2)(C(C)C)N1C(=O)OC returned ERp5 block 1, PDI turbidity 1 and ERAP1 inh -2.
Cc1ccc(S(=O)(=O)N(C)C[C@@H]2Oc3ccc(NC(=O)c4ccncc4)cc3C(=O)N([C@H](C)CO)C[C@H]2C)cc1 was read as ERp5 block -1, DENV2 CPE rescue 31*, ERAP1 inh -15 and MLL AF4-AF9 inh 0.
For CC1OC(CCc2cccc(Cl)c2)Cc2[nH]c(=S)[nH]c(=O)c21 (stereo unspecified) the results were ERp5 block -2, DENV2 CPE rescue 40*, ERAP1 inh 3 and MLL AF4-AF9 inh -2.
O=C(Nc1ccc(Cl)cc1)N[C@@H]1CC[C@H](CCNS(=O)(=O)c2ccccc2F)O[C@H]1CO was read as ERp5 block -2, DENV2 CPE rescue 3, ERAP1 inh 2 and MLL AF4-AF9 inh -2.
Screening C[C@@H]1CCCCO[C@@H](CN(C)S(=O)(=O)c2ccc(F)cc2)[C@H](C)CN([C@@H](C)CO)C(=O)c2cc(NC(=O)Nc3ccc(C(F)(F)F)cc3)ccc2O1 returned ERp5 block -4, DENV2 CPE rescue 2, ERAP1 inh -1 and MLL AF4-AF9 inh -4.
`CCCN1C[C@H](C)[C@@H](OC)CN(C)C(=O)c2ccc(NC(=O)c3cccc(F)c3)cc2OC[C@@H]1C` gave ERp5 block 2, DENV2 CPE rescue 29*, ERAP1 inh 5 and MLL AF4-AF9 inh 39*.
C[C@@H]1CN([C@H](C)CO)C(=O)c2cc(C#CCN(C)C)cnc2O[C@@H]1CN(C)Cc1cccc(C(=O)O)c1 was read as MLL AF4-AF9 inh -1.
Screening CCC(=O)Nc1ccc2c(c1)C(=O)N(C)C[C@@H](OC)[C@H](C)CN(C(=O)c1ccccn1)[C@@H](C)CO2 returned ERp5 block -2, DENV2 CPE rescue 27*, ERAP1 inh -1 and MLL AF4-AF9 inh -1.
COc1ccc(CN2C(=O)CCC2(C)c2nnnn2Cc2ccccc2)cc1 (stereo unspecified) was read as ERp5 block 0, DENV2 CPE rescue 85*, ERAP1 inh 3 and MLL AF4-AF9 inh 1.
For COc1ccccc1NC(=O)C(C)OC(=O)C1CCN(S(=O)(=O)c2ccccc2C(F)(F)F)CC1 (stereo unspecified) the results were ERp5 block 2, DENV2 CPE rescue 54*, PDI turbidity -8, ERAP1 inh 4 and MLL AF4-AF9 inh -2.
Screening CO[C@@H]1CN(C)C(=O)c2ccc(NS(C)(=O)=O)cc2OC[C@@H](C)N(S(=O)(=O)CC(F)(F)F)C[C@H]1C returned ERp5 block 7, DENV2 CPE rescue 2, ERAP1 inh -2 and MLL AF4-AF9 inh 1.
`CC=Cc1ccc2n(c1=O)C[C@H]1[C@H](CO)[C@@H](C(=O)NCCc3ccncc3)[C@@H]2N1CCc1ccccc1` (mixture of isomers) gave ERp5 block 3, DENV2 CPE rescue -4, ERAP1 inh 0 and MLL AF4-AF9 inh -4.
CCC(=O)N1CCC2(CC1)CN(C(=O)Nc1ccc(F)cc1)[C@H](CO)c1c2c2ccc(OC)cc2n1C was read as ERp5 block -1, DENV2 CPE rescue 7, ERAP1 inh 4 and MLL AF4-AF9 inh 0.
For COc1ccc(NC(=O)N(C)C[C@H]2Oc3c(NS(=O)(=O)c4cn(C)cn4)cccc3C(=O)N([C@@H](C)CO)C[C@@H]2C)cc1 the results were ERp5 block -5, DENV2 CPE rescue 26*, ERAP1 inh 2 and MLL AF4-AF9 inh -3.
COc1cccc(-c2ccc(C3[C@@H]4CN(S(=O)(=O)c5cccc(OC)c5)C[C@H]3N4)cc2)c1 (stereo partly specified) was read as ERp5 block 2, DENV2 CPE rescue 6, ERAP1 inh -3 and MLL AF4-AF9 inh -5.
`O=C(C[C@@H]1C=C[C@@H](NC(=O)c2ccccn2)[C@@H](CO)O1)NCc1cccc(F)c1` gave ERp5 block 0, DENV2 CPE rescue -4, ERAP1 inh -2 and MLL AF4-AF9 inh -3.
For O=C(NCC1CCCO1)c1ccccc1 (stereo unspecified) the results were PDI turbidity -2.

Screens from PubChem BioAssay.
